Among the data in PubChem BioAssay are composite z-score and z-score values, retold here.

The source made the active and inactive calls. Unless noted, the rule behind the calls is not given here.

In assay [1] the test system is Wnt5a (protein binding on small-molecule microarray). In words: Wnt5a binders on small-molecule microarray, primary screen, biophysical, 635/667 nm fluorescence (AID 1142).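 Note: fluorescence read at 667 nm with signal to noise per printed feature.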 The conditions noted are these: 635 nm fluorescence, higher = more signal.
Assay [2] is described as follows: cell viability in Huh7 cells, primary screen, cytotoxicity control for HCV replication inhibitor project, CellTiter-Glo luminescence, basal, 48 h (AID 1143).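 Note: Huh7 hepatoma cells carrying a hepatitis C replication reporter with no stimulus; test concentration not given here.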 The conditions noted are these: Huh7 HCV replicon, higher = more signal, called active from +8 up or from −8 down.
Assay [3] is described as follows: P. aeruginosa biofilm formation inhibitors, primary screen, PAO1 strain, BacTiter-Glo luminescence, LB-PBS (AID 1144). The conditions noted are these: 12 h, higher = more signal.
Assay [4] in a line: CREB reporter modulators without forskolin, primary screen, cell-based, PC12, CRE-LacZ reporter, unstimulated (AID 1145). Particulars: no forskolin, luminescence, 4.5 h, higher = more signal, called active from +8 up or from −8 down.
Assay [5] is described as follows: CREB reporter modulators under forskolin, primary screen, cell-based, PC12, CRE-LacZ reporter, forskolin-stimulated (AID 1146).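 Note: PC12 cells with 6xCRE LacZ reporter stimulated by forskolin 10 µM; beta-galactosidase reporter signal reflecting CREB driven transcription.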 The conditions noted are these: luminescence, 4.5 h, higher = more signal, called active from +8 up or from −8 down.
Assay [6] has as its target Streptavidin (Streptomyces avidinii) (UniProt P22629). In words: streptavidin binders on small-molecule microarray, primary screen, artefact control for SMM compound annotation, biophysical, 635/667 nm fluorescence (AID 1147).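 Note: signal reflects streptavidin binding to arrayed compounds as a control protein.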 The conditions noted are these: streptavidin binding, higher = more signal.
Assay [7] can be described thus: small-molecule binders of probe aInhba, primary screen, biochemical, small-molecule microarray, 635/667 nm fluorescence (AID 1148).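 Note: score merges 667nm spot fluorescence with signal-to-noise for antibody binding to printed compounds.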 Particulars: higher = more signal.
The target in assay [8] is Torsin-1A (Homo sapiens) (UniProt O14656). The assay can be described thus: torsin A binders from cell lysate, primary screen, small-molecule microarray, wild-type, 635/667 nm (AID 1149). The conditions noted are these: COS7 hTOR1A-WT lysate, 635 nm fluorescence, higher = more signal.
Chain of Torsin-1A (Homo sapiens) (O14656 whole entry, looked up): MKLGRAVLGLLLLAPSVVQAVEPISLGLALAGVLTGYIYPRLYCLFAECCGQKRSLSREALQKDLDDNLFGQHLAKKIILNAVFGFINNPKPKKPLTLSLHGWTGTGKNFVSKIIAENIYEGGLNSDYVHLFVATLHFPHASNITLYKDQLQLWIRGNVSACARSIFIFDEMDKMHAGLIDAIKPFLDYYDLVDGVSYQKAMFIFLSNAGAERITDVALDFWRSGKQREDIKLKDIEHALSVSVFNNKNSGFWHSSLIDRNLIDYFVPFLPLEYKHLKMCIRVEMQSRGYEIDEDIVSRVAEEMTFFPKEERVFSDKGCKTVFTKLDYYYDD
Assay [9] has the same target. The assay can be described thus: small-molecule binders of mutant TOR1A in lysate, primary screen, cell lysate, small-molecule microarray, COS7 lysate, 635/667 nm fluorescence (AID 1150).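 Note: score pools 667 nm emission and signal to noise measuring lysate protein binding.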 Particulars: COS7 hTOR1A mutant lysate, 635 nm fluorescence, higher = more signal.
Assay [10] deals with Sonic hedgehog protein (Shh). The assay can be described thus: small-molecule binders of Shh protein, primary screen, biochemical, small-molecule microarray, 635/667 nm fluorescence (AID 1151).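 Note: Shh protein binding to compounds spotted on small-molecule microarray slides; score combines spot fluorescence intensity with signal-to-noise across triplicate slides.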 Particulars: small-molecule microarray binding, 635 nm fluorescence; higher = more signal.
Assay [11] is described as follows: E. coli DRC41 culture turbidity changes, primary screen, E. coli filamentation inducer project, strain DRC41, OD650, 48 h (AID 1152).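 Note: E. coli MC1000 strain DRC41 lacking acrAB efflux pump and sulA.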 The conditions noted are these: E. coli DRC41 (acrAB sulA), higher = more signal, called active from +8 up or from −8 down.
A short description of assay [12]: small-molecule binders of probe aLefty1, primary screen, biochemical, small-molecule microarray, 635/667 nm fluorescence (AID 1153).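 Note: score merges spot fluorescence with signal-to-noise ratio from the scanned slide images.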 The conditions noted are these: higher = more signal.
Assay [13] can be described thus: PSAC antagonists in infected red cells, primary screen, cell-based, P. falciparum Indochina, OD700, 1 h (AID 1154). The conditions noted are these: P. falciparum Indochina infected RBC osmotic lysis, higher = more signal, called active from +8 up or from −8 down.
The nature of assay [14]: PSAC antagonists in infected red cells, primary screen, cell-based, P. falciparum Indochina, OD700, 2 h (AID 1155).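 Note: lysis reports solute entry through the parasite surface anion channel PSAC; channel blockers reduce lysis of infected cells.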 The conditions noted are these: P. falciparum Indochina infected erythrocytes, osmotic lysis OD700; higher = more signal, called active from +8 up or from −8 down.
Assay [15] is described as follows: osmotic lysis modulators in infected erythrocytes, primary screen, PSAC antagonist project, cell-based, P. falciparum Indochina, OD700, 3 h (AID 1156). Particulars: higher = more signal, called active from +8 up or from −8 down.
Assay [16] can be described thus: PSAC antagonists in infected red cells, primary screen, cell-based, P. falciparum Indochina, OD700, 18 h (AID 1157). The conditions noted are these: P. falciparum Indochina infected erythrocytes, osmotic lysis OD700, 18 h; higher = more signal, called active from +8 up or from −8 down.
Assay [17] can be described thus: modulators of S6 phosphorylation in cells, primary screen, cell-based, A549, cytoblot, luminescence, serum-stimulated (AID 1158).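 Note: serum-stimulated A549 lung adenocarcinoma cells; signal is phosphorylated S6 detected by cytoblot immunostaining with HRP secondary.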 The conditions noted are these: A549 phospho-S6 cytoblot, 5 h, higher = more signal.
In assay [18] the target is NADPH oxidase 2 (Homo sapiens) (UniProt P04839). In words: NOX2-dependent H2O2 signal modulators, primary screen, NOX inhibitor project, cell-based, HEK293-NOX2, PMA-stimulated, Amplex Red fluorescence (AID 1159). Note: test concentration not given here. Particulars: 45 min, higher = more signal, called active from +8 up or from −8 down.
Chain of NADPH oxidase 2 (Homo sapiens) (P04839 whole entry, looked up): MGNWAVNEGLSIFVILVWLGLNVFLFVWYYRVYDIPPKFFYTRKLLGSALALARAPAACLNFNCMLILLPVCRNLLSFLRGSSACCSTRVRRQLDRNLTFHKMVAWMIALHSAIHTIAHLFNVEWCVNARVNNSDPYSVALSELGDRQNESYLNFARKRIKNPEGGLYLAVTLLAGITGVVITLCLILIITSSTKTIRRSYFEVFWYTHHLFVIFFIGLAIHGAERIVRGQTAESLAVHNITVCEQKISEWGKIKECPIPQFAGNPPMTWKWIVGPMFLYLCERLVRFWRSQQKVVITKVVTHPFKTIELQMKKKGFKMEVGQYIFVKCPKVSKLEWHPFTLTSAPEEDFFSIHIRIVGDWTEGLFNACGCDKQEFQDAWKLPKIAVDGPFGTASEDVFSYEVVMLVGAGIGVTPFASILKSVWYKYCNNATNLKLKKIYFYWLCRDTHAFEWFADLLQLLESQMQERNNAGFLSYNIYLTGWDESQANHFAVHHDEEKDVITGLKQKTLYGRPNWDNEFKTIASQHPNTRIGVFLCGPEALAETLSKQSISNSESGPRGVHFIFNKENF
The target of assay [19] is NADPH oxidase 4 (Homo sapiens) (UniProt Q9NPH5). In words: NOX4-dependent H2O2 signal modulators, primary screen, NOX inhibitor project, cell-based, HEK293-NOX4, tetracycline-induced, Amplex Red fluorescence (AID 1160). Particulars: 45 min, higher = more signal, called active from +8 up or from −8 down.
Chain of NADPH oxidase 4 (Homo sapiens) (Q9NPH5 whole entry, looked up): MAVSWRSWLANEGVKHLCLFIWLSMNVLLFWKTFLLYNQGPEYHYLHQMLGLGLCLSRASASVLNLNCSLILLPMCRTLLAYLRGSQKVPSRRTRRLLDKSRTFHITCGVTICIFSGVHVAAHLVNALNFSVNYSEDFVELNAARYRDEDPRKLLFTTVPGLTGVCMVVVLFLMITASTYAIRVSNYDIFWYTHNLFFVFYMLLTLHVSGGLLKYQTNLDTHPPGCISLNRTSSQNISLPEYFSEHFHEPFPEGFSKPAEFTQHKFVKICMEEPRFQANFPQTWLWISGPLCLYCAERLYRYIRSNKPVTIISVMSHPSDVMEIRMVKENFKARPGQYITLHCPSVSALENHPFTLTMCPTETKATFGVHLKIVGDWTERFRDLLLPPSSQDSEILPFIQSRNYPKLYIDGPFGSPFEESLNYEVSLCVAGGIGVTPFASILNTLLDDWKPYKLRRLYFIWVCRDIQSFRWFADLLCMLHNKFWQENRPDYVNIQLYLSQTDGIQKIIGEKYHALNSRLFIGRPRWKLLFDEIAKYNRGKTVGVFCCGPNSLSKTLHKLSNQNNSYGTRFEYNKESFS
In assay [20] the target is NADPH oxidase 5 (Homo sapiens) (UniProt Q96PH1). The assay can be described thus: NOX5-dependent H2O2 signal modulators, primary screen, NOX inhibitor project, cell-based, HEK293-NOX5, Amplex Red fluorescence (AID 1161). The conditions noted are these: HEK293-NOX5, ionomycin, 45 min, higher = more signal.
Chain of NADPH oxidase 5 (Homo sapiens) (Q96PH1 whole entry, looked up): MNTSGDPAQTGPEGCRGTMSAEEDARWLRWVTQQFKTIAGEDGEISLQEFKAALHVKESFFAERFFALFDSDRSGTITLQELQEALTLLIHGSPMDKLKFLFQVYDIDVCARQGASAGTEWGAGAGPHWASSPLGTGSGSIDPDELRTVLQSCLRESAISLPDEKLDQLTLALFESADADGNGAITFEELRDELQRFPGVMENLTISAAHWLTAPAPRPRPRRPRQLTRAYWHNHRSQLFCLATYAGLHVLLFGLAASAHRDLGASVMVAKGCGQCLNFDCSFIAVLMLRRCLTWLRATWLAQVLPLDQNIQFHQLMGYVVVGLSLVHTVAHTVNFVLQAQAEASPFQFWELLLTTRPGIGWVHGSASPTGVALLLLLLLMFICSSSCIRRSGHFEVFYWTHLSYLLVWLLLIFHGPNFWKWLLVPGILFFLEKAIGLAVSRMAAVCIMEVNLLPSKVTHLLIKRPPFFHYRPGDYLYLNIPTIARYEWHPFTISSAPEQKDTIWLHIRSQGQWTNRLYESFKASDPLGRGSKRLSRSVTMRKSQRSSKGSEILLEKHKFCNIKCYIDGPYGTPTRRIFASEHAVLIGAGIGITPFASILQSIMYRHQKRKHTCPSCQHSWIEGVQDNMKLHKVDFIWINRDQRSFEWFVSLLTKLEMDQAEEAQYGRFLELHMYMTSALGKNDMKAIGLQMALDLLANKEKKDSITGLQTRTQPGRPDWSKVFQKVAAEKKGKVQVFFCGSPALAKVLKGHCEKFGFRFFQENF

Chain of Streptavidin (Streptomyces avidinii) (P22629 whole entry, looked up): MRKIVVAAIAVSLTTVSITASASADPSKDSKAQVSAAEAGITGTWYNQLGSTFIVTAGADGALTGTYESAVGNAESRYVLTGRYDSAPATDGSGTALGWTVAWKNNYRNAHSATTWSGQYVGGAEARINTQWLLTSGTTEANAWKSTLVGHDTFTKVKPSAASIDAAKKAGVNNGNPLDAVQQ

Turning to `O=C1O[C@@H](c2ccccc2)[C@@H](c2ccccc2)N2[C@@H](c3ccc(O)cc3)[C@]3(C(=O)Nc4ccccc43)[C@@H](C(=O)O)[C@H]12`, the composite z-score in [1] was -0.0286; in assay [6], 0.0078; in assay [7] it was 0.0442; with Torsin-1A (Homo sapiens) [8] it was 0.509; with Torsin-1A (Homo sapiens) [9], 0.548; in [10], -0.192. In [12], this compound showed a composite z-score of -0.0536. In addition, the z-score was -4.36 (inactive) in assay [2]; 0.0547 (inactive) in assay [3]; 0.568 (inactive) in [4]; 0.532 (inactive) in assay [5]; 0.772 (inactive) in assay [11]; 1.41 (inactive) in assay [13]. For the same compound, the z-score is -0.968 (inactive) in assay [14]; 1.11 (inactive) in assay [15]; -1.77 (inactive) in [16]; 1.87 in assay [17]; -0.215 (inactive) in assay [18]; -0.652 (inactive) in assay [19]. Besides, the z-score in assay [20] worked out at 0.0434.
For the compound `CCOC(=O)C1=CC[C@H]2C(=O)N(CC)C(=O)[C@@H]12`, the composite z-score is 0.281 in assay [1]; 0.0789 in assay [6]; -0.0719 in [7]; 0.483 in the assay with Torsin-1A (Homo sapiens) [8]; -0.552 with Torsin-1A (Homo sapiens) [9]; 0.13 in assay [10]. The compound also displayed a composite z-score in assay [12] of -0.0412. For the same compound, the z-score in assay [2] is -0.0046 (inactive); in assay [3] it was -0.929 (inactive); in assay [4], -0.228 (inactive); in assay [5], 0.687 (inactive); in [11], -0.457 (inactive); in assay [13], 1.09 (inactive). Further, the z-score was 1.21 (inactive) in assay [14]; 0.253 (inactive) in assay [15]; 0.804 (inactive) in assay [16]; -0.45 in assay [17]; -0.0988 (inactive) in assay [18]; 0.484 (inactive) in assay [19]. In assay [20], this compound came in with a z-score of 0.829.
For `CCc1cccc(NC(=O)O[C@H]2[C@H](OC(=O)Nc3ccc4c(c3)OCO4)[C@@H](OC(=O)Nc3ccc4c(c3)OCO4)[C@@H](OC)O[C@@H]2CO)c1`, the composite z-score in assay [1] turned out to be 0.546; in [6] it was 1.28; in assay [7] it was 0.0073; with Torsin-1A (Homo sapiens) [8], 1.14; with Torsin-1A (Homo sapiens) [9], 0.731; in assay [10], 1.76. Besides, the composite z-score in assay [12] amounted to 1.01. Besides, the z-score in [2] was -3.35 (inactive); in assay [3], -1.21 (inactive); in [4] it was 0.101 (inactive); in assay [5], -0.684 (inactive); in assay [11], 0.861 (inactive); in [13], 7.56 (inactive). Besides, the z-score in [14] is 1.22 (inactive); in [15] it was 1.37 (inactive); in assay [16], 0.495 (inactive); in assay [17], 0.19; in assay [18], -3.12 (inactive); in assay [19] it was -0.812 (inactive). The same compound had a z-score in [20] of -1.87.
For the compound `COC(=O)[C@H](C)NC(=O)CCC1CC(OC(=O)NCCc2ccc(F)cc2)CC2(CCCC(COC(=O)NCC(c3ccccc3)c3ccccc3)O2)O1` (stereo not given in full), the composite z-score was -0.073 in assay [1]; 0.688 in assay [6]; -0.0044 in [7]; -0.311 in the assay with Torsin-1A (Homo sapiens) [8]; 0.387 with Torsin-1A (Homo sapiens) [9]; 0.282 in assay [10]. Moreover, the composite z-score in [12] is -0.194. The z-score in assay [2] was -0.169 (inactive); in assay [3], -0.0102 (inactive); in assay [4], 1.27 (inactive); in assay [5] it was -0.187 (inactive); in assay [11] it was 0.523 (inactive); in [13] it was 8.81 (active). Besides, the z-score in assay [14] was 2.61 (inactive); in assay [15], -0.286 (inactive); in [16] it was 0.492 (inactive); in assay [17] it was 0.71; in assay [18] it was 0.238 (inactive); in assay [19], 0.0541 (inactive). Also, in assay [20], the z-score is 0.185.
Consider `COC(=O)[C@H](C)NC(=O)CCC1CC(OC(=O)NCc2ccc3c(c2)OCO3)CC2(CCCC(COC(=O)NCCOc3ccccc3)O2)O1` (stereo not given in full), for which the composite z-score in assay [1] is 0.12; in assay [6] it was 0.607; in [7] it was -0.128; with Torsin-1A (Homo sapiens) [8], 0.248; with Torsin-1A (Homo sapiens) [9], 0.492; in assay [10], 1.67. In addition, the composite z-score in assay [12] was -0.414. The z-score in assay [2] is -1.55 (inactive); in [3], -1.53 (inactive); in [4], -0.349 (inactive); in assay [5], -0.422 (inactive); in assay [11] it was -0.638 (inactive); in assay [13], -1.1 (inactive). The z-score in assay [14] was -0.123 (inactive); in assay [15], -0.409 (inactive); in assay [16] it was -0.323 (inactive); in [17], 1.48; in assay [18], -0.245 (inactive); in assay [19] it was 0.758 (inactive). In addition, in assay [20], the z-score amounted to 0.214.
